Consider nine molecules from PubChem BioAssay (NCI).

Test [1] can be described thus: NCI Yeast Anticancer Drug Screen. Data for the rad50 strain (AID 155).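 Note: 0% = growth of vehicle-only cultures of the same strain.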 The conditions noted are these: S. cerevisiae rad50 strain growth inhibition, stronger effect = higher value. The procedure, abridged: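 Genetically altered yeast (DNA repair pathway); compound treatment; growth inhibition vs vehicle ctrl.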
The nature of test [2]: NCI Yeast Anticancer Drug Screen. Data for the mec2-1 strain (AID 157). The conditions noted are these: S. cerevisiae mec2-1 strain, stronger effect = higher value. The procedure, abridged: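 Yeast mec2-1 mutant treated with compound. Readout: growth inhibition vs vehicle controls.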
Test [3] in a line: NCI Yeast Anticancer Drug Screen. Data for the sgs1 mgt1 strain (AID 161).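 Note: 0% = growth of cultures given vehicle only.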 Particulars: S. cerevisiae sgs1 mgt1 strain, stronger effect = higher value. The procedure, abridged: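 Inhibition of yeast growth, normalised to vehicle-treated controls, is reported for a strain bearing genetic alterations in DNA damage repair.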
Test [4] can be described thus: NCI Yeast Anticancer Drug Screen. Data for the cln2 rad14 strain (AID 165).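 Note: 0% = growth equal to vehicle treated cultures.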 Particulars: S. cerevisiae cln2 rad14 strain, stronger effect = higher value. The procedure, abridged: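 cln2 rad14 yeast strain; compound exposure; growth inhibition read vs vehicle controls.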
Test [5] in a line: NCI Yeast Anticancer Drug Screen. Data for the bub3 strain (AID 167). Particulars: S. cerevisiae bub3 mutant strain, stronger effect = higher value. In outline:
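Yeast carrying a defined mutation is treated with each compound, and growth is compared with that of vehicle-exposed cells to give inhibition.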

The nature of test [6]: NCI Yeast Anticancer Drug Screen. Data for the mlh1 rad18 strain (AID 175). The conditions noted are these: S. cerevisiae mlh1 rad18 strain growth inhibition, stronger effect = higher value. The procedure, abridged: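 Yeast w/ defined DNA-repair lesions; compound exposure; growth vs vehicle controls → % inhibition.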
Setting [7] is: at 5.0 µM (retest, dose inferred, filed as 0.5).
Setting [8] is: at 50.0 µM (retest, dose inferred, filed as 5.0).

The panel holds about 79,000 compounds, 15% with a hit somewhere; the sample as a whole holds those more often. Values without a mark were called inactive. Calls of active or inactive are those of the source. Cut-off read from the data, not from the text of the source: active = growth inhibition above about 70%; inactive = the rest.

On to `COC1OC(COC(C)=O)C(OC(C)=O)C(OC(C)=O)[CH]1[Hg][I]` (configuration not stated), for which the growth inhibition in test [1] (setting [7]) was 99% (active); in test [1] (setting [8]) it was 99% (active); in test [1] (at 50.0 µM) it was 99.2% (active); in test [2] (setting [7]), 99% (active); in test [2] (setting [8]), 99% (active); in test [2] (at 50.0 µM) it was 99.6% (active). The growth inhibition is 100% (active) in test [3] (setting [7]); 100% (active) in test [3] (setting [8]); 99.6% (active) in test [3] (at 50.0 µM); 99% (active) in test [4] (setting [7]); 99% (active) in test [4] (setting [8]); 98.9% (active) in test [4] (at 50.0 µM). In addition, the growth inhibition is 99% (active) in test [5] (setting [7]); 99% (active) in test [5] (setting [8]); 99.3% (active) in test [5] (at 50.0 µM); 99% (active) in test [6] (setting [7]); 99% (active) in test [6] (setting [8]); 99.2% (active) in test [6] (at 50.0 µM).
Turning to `CCOC(=O)C(/N=N\c1nn[nH]n1)/N=N/c1ncn[nH]1` (configuration not stated), the growth inhibition in test [1] (setting [7]) was -7%; in test [1] (setting [8]), -8%; in test [1] (at 50.0 µM), 97.7% (active); in test [2] (setting [7]), -28%; in test [2] (setting [8]), -6%; in test [2] (at 50.0 µM), 99.5% (active). Moreover, the growth inhibition in test [3] (setting [7]) was -6%; in test [3] (setting [8]) it was -1%; in test [3] (at 50.0 µM) it was 73.2% (active); in test [4] (setting [7]), -2%; in test [4] (setting [8]), -10%; in test [4] (at 50.0 µM), 93.2% (active). For the same molecule, the growth inhibition in test [5] (setting [7]) is -6%; in test [5] (setting [8]) it was -3%; in test [5] (at 50.0 µM), 98.8% (active); in test [6] (setting [7]), -7%; in test [6] (setting [8]) it was -5%; in test [6] (at 50.0 µM) it was 99.2% (active).
`COc1cc(/C=C/c2ccc(OC)c(OC)c2)cc(OC)c1`: the growth inhibition in test [1] (setting [7]) is -6%; in test [1] (setting [8]), 10%; in test [1] (at 50.0 µM), 26.1%; in test [2] (setting [7]) it was -2%; in test [2] (setting [8]) it was 26%; in test [2] (at 50.0 µM) it was 15.1%. Also, the growth inhibition in test [3] (setting [7]) was -3%; in test [3] (setting [8]), 68%; in test [3] (at 50.0 µM), 79% (active); in test [4] (setting [7]), -4%; in test [4] (setting [8]), 16%; in test [4] (at 50.0 µM), 47.6%. Further, the growth inhibition in test [5] (setting [7]) is 1%; in test [5] (setting [8]), 69%; in test [5] (at 50.0 µM) it was 66.9%; in test [6] (setting [7]), -3%; in test [6] (setting [8]), 12%; in test [6] (at 50.0 µM), 59.5%.
Take `CCC(C)N1CN(c2ccccc2)C2(CCN(CCCC3(c4ccc(F)cc4)OCCO3)CC2)C1=O` (configuration not stated): the growth inhibition in test [1] (setting [7]) is -9%; in test [1] (setting [8]) it was 93% (active); in test [1] (at 50.0 µM), -0.8%; in test [2] (setting [7]), -7%; in test [2] (setting [8]), 98% (active); in test [2] (at 50.0 µM), 5.3%. The growth inhibition in test [3] (setting [7]) is -6%; in test [3] (setting [8]), 95% (active); in test [3] (at 50.0 µM), 34%; in test [4] (setting [7]), -7%; in test [4] (setting [8]), 92% (active); in test [4] (at 50.0 µM), 74.5% (active). In addition, the growth inhibition is -2% in test [5] (setting [7]); 94% (active) in test [5] (setting [8]); 7.55% in test [5] (at 50.0 µM); -3% in test [6] (setting [7]); 96% (active) in test [6] (setting [8]); 31% in test [6] (at 50.0 µM).
In the case of `CNCC(O)c1cn(C)c2ccccc12` (configuration not stated), the growth inhibition was 4% in test [1] (setting [7]); 0% in test [1] (setting [8]); 45% in test [1] (at 50.0 µM); 4% in test [2] (setting [7]); 3% in test [2] (setting [8]); 20.6% in test [2] (at 50.0 µM). Moreover, the growth inhibition in test [3] (setting [7]) was 3%; in test [3] (setting [8]), 5%; in test [3] (at 50.0 µM) it was 25.1%; in test [4] (setting [7]) it was 6%; in test [4] (setting [8]) it was 2%; in test [4] (at 50.0 µM), 22.1%. Further, the growth inhibition is 4% in test [5] (setting [7]); 0% in test [5] (setting [8]); 48.9% in test [5] (at 50.0 µM); 0% in test [6] (setting [7]); -2% in test [6] (setting [8]); 40.9% in test [6] (at 50.0 µM).
With `O=C1C(=O)c2ccccc2-c2ccccc21.O=C1C(=O)c2ccccc2-c2ccccc21.[Hg]`, the growth inhibition in test [1] (setting [7]) is 100% (active); in test [1] (setting [8]) it was 96% (active); in test [1] (at 50.0 µM), 12.2%; in test [2] (setting [7]), 100% (active); in test [2] (setting [8]), 97% (active); in test [2] (at 50.0 µM) it was -7.3%. Further, the growth inhibition in test [3] (setting [7]) was 100% (active); in test [3] (setting [8]) it was 96% (active); in test [3] (at 50.0 µM), -6.8%; in test [4] (setting [7]), 100% (active); in test [4] (setting [8]), 97% (active); in test [4] (at 50.0 µM), 29.8%. Further, the growth inhibition in test [5] (setting [7]) was 100% (active); in test [5] (setting [8]), 96% (active); in test [5] (at 50.0 µM), -13.8%; in test [6] (setting [7]) it was 98% (active); in test [6] (setting [8]), 93% (active); in test [6] (at 50.0 µM), 12.3%.
As to `CCC[CH2][Sn]1([CH2]CCC)[O]C(=O)c2cccnc2[O]1`, the growth inhibition in test [1] (setting [7]) was 34%; in test [1] (setting [8]), 94% (active); in test [1] (at 50.0 µM), 85.3% (active); in test [2] (setting [7]) it was 31%; in test [2] (setting [8]), 97% (active); in test [2] (at 50.0 µM), 85.5% (active). The growth inhibition is 42% in test [3] (setting [7]); 97% (active) in test [3] (setting [8]); 85.3% (active) in test [3] (at 50.0 µM); 22% in test [4] (setting [7]); 93% (active) in test [4] (setting [8]); 78.4% (active) in test [4] (at 50.0 µM). Further, the growth inhibition in test [5] (setting [7]) is 47%; in test [5] (setting [8]), 97% (active); in test [5] (at 50.0 µM), 87.7% (active); in test [6] (setting [7]) it was 51%; in test [6] (setting [8]) it was 97% (active); in test [6] (at 50.0 µM), 84.5% (active).
Turning to `C[As](c1ccc(Br)cc1)c1ccc(Br)cc1`, the growth inhibition in test [1] (setting [7]) was -4%; in test [1] (setting [8]), 1%; in test [1] (at 50.0 µM) it was 3.6%; in test [2] (setting [7]), -2%; in test [2] (setting [8]) it was 20%; in test [2] (at 50.0 µM), 25.8%. Moreover, the growth inhibition in test [3] (setting [7]) is 7%; in test [3] (setting [8]), 46%; in test [3] (at 50.0 µM) it was 75.5% (active); in test [4] (setting [7]), -5%; in test [4] (setting [8]) it was -18%; in test [4] (at 50.0 µM) it was 52.1%. Also, the growth inhibition in test [5] (setting [7]) was 2%; in test [5] (setting [8]), 44%; in test [5] (at 50.0 µM), -14.2%; in test [6] (setting [7]), 6%; in test [6] (setting [8]) it was 22%; in test [6] (at 50.0 µM), 53%.
On to `C[N+](C)=C1C=CC(=C2C=CSC=C2)C=C1`, for which the growth inhibition in test [1] (setting [7]) was 22%; in test [1] (setting [8]) it was 45%; in test [1] (at 50.0 µM) it was 11.1%; in test [2] (setting [7]), 27%; in test [2] (setting [8]), 36%; in test [2] (at 50.0 µM) it was 10.3%. Besides, the growth inhibition in test [3] (setting [7]) is 20%; in test [3] (setting [8]), 46%; in test [3] (at 50.0 µM) it was 59.8%; in test [4] (setting [7]), 29%; in test [4] (setting [8]), 45%; in test [4] (at 50.0 µM), 25%. In addition, the growth inhibition in test [5] (setting [7]) was 17%; in test [5] (setting [8]), 72% (active); in test [5] (at 50.0 µM), 79.2% (active); in test [6] (setting [7]) it was 26%; in test [6] (setting [8]), 52%; in test [6] (at 50.0 µM), 89.8% (active).
